molecular target: Serine/threonine-protein kinase MRCK beta (Homo sapiens) (UniProt Q9Y5S2); conditions: at 0.1 µM
Sequence (Q9Y5S2 whole entry): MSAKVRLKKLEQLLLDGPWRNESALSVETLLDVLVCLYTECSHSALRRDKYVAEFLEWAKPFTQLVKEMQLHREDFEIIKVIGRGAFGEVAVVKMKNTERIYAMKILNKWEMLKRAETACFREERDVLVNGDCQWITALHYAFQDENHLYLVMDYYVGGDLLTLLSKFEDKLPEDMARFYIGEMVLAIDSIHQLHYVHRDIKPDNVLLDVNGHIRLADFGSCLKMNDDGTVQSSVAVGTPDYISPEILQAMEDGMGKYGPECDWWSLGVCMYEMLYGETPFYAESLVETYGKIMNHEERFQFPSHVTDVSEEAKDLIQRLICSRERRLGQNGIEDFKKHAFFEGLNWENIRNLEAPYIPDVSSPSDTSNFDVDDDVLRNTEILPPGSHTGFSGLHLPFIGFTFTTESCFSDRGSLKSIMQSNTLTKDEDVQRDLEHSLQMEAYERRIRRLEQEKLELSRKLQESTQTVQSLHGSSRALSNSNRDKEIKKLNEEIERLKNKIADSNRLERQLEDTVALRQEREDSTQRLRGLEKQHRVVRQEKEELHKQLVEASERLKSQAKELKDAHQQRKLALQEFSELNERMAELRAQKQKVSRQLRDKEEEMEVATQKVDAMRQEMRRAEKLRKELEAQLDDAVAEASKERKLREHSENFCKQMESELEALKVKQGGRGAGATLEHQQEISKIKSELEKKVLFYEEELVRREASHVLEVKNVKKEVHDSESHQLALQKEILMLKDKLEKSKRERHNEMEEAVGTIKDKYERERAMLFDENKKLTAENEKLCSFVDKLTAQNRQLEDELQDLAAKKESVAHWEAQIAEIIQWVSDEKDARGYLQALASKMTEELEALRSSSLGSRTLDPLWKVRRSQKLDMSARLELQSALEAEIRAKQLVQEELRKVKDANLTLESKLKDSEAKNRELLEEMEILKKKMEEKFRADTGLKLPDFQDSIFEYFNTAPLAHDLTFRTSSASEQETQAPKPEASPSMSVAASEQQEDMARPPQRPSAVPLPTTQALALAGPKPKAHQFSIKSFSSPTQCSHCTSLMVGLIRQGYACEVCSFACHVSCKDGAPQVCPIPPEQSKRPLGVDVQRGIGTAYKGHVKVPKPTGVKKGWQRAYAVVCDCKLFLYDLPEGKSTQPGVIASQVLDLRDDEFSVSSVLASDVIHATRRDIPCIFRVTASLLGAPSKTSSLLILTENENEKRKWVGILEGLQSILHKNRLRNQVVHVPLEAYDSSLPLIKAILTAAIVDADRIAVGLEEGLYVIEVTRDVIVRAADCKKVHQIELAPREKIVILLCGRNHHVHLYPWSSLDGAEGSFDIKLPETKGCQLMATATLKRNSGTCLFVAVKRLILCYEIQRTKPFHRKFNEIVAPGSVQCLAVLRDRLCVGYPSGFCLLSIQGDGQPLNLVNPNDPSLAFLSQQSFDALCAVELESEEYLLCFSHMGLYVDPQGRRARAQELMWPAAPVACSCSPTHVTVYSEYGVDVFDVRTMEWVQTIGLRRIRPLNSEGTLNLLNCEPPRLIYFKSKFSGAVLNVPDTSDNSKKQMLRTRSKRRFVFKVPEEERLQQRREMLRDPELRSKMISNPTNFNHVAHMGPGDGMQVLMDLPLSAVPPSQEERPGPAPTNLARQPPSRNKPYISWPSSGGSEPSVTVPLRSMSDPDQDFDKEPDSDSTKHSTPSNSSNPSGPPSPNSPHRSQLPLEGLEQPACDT

First: CN(C)CCCn1c(-c2nonc2N)nc2cnccc21
Second: CCn1c(-c2nonc2N)nc2c(C#CC(C)(C)O)nc(OCCNC)cc21
The inhibition of the first is higher: 4.34% for the first, -0.48% for the second.

First: CN(c1ccc(NC(=O)Nc2ccc(OC(F)(F)F)cc2)cc1)c1ccnc(Nc2cccc(S(N)(=O)=O)c2)n1
Second: COc1ccc(-c2nn3ncccc3c2-c2ccnc(Nc3cccc(C(F)(F)F)c3)n2)cc1
The inhibition of the first is lower: -0.58% for the first, 0.66% for the second.

Compared with O=C(Nc1ccc(Oc2ccc3[nH]c(NC(=O)c4ccco4)nc3c2)cc1)Nc1cc(C(F)(F)F)ccc1F, COC(=O)Nc1nc2cc(Oc3ccc(NC(=O)Nc4cccc(Br)c4)cc3)ccc2[nH]1 is lower in inhibition: 1.48% for the first, 1.24% for the second.

First: c1ccc(Cc2nc3ccc(Nc4ncnc5ccccc45)cc3[nH]2)cc1
Second: CN(C)c1cc2c(Nc3ccc4c(cnn4Cc4ccccc4)c3)ncnc2cn1
The inhibition of the first is lower: -0.96% for the first, 1.04% for the second.

Going from C[C@@H](Oc1cc(-n2cnc3ccc(OCC4CCN(C)CC4)cc32)sc1C(N)=O)c1ccccc1C(F)(F)F to C[C@@H](Oc1cc(-n2cnc3ccc(OC[C@@H](O)CO)cc32)sc1C(N)=O)c1ccccc1Cl, the inhibition rises from 0.07% to 1.02%.

First: Nc1nccc(-c2c(-c3ccc(F)cc3)nn3cc(C(F)(F)F)ccc23)n1
Second: FC(F)(F)c1ccc(-c2nn3ncccc3c2-c2ccnc(Nc3ccc4c(c3)OCCO4)n2)cc1
The inhibition of the first is lower: -0.89% for the first, 6.18% for the second.

First: NC(=O)c1cccc(Nc2nccc(Nc3cccc(F)c3)n2)c1
Second: Cc1ccc(Nc2ccnc(Nc3cccc(C(N)=O)c3)n2)cc1O
The inhibition of the first is higher: 0.04% for the first, -0.24% for the second.

Going from Nc1nccc(C#Cc2cncnc2Nc2ccc(OCc3cccc(F)c3)c(Cl)c2)n1 to Nc1ccc(C#Cc2cncnc2Nc2ccc(OCc3cccc(F)c3)c(Cl)c2)cc1, the inhibition rises from -0.16% to 1.04%.

First: NC(=O)c1sc(-n2cnc3ccccc32)cc1OCc1ccccc1Br
Second: COc1cc2ncn(-c3cc(OCc4ccccc4S(C)(=O)=O)c(C#N)s3)c2cc1OC
The inhibition of the first is lower: -1.16% for the first, 1.99% for the second.

Compared with NS(=O)(=O)c1ccc(-c2cc3ccncc3cc2OCc2ccccc2)cc1, NS(=O)(=O)c1ccc(Nc2cc(-c3cccc(O)c3)n[nH]2)cc1 is higher in inhibition: -1.66% for the first, 0.64% for the second.

First: Cc1cc(-c2ccccn2)cc(C)c1/C=C/c1cncc(-c2nn[nH]n2)c1
Second: COC(=O)c1cncc(/C=C/c2c(C)cc(O)cc2C)c1
The inhibition of the first is higher: 0.75% for the first, -0.09% for the second.

First: Oc1cccc(-c2nc(-c3ccccc3)[nH]c2-c2ccncc2)c1
Second: OCc1ccc(-c2nc(-c3ccccn3)c(-c3ccc4c(c3)OCO4)[nH]2)cc1
The inhibition of the first is lower: -0.32% for the first, 0.91% for the second.

Going from Cc1ccc(NC(=O)CC2CC2)cc1-c1ccc(C(=O)NCC2CC2)cc1 to CS(=O)(=O)Nc1cccc(-c2ccc3c(NC(=O)C4CC4)n[nH]c3c2)c1, the inhibition rises from -0.56% to 0.84%.

Going from Cc1ccc2c(c1)/C(=N/Nc1ccc(S(N)(=O)=O)cc1)C(=O)N2 to NS(=O)(=O)c1ccc(NC=C2C(=O)Nc3ccc4ncsc4c32)cc1, the inhibition rises from -0.79% to 5.03%.

Compared with COc1cc(/C=N/Nc2ncnc3c2cnn3C(C)C)ccc1O, COc1cc2ncnc(Nc3ccc(C)c(O)c3)c2cc1OC is higher in inhibition: 0.84% for the first, 1.59% for the second.

First: COc1cc(Nc2nccc(-c3cnn4ncccc34)n2)cc(OC)c1
Second: CCS(=O)(=O)c1ccc(OC)c(Nc2nccc(N(C)c3ccc4c(C)n[nH]c4c3)n2)c1
The inhibition of the first is higher: 1.06% for the first, 0.97% for the second.

For [O-][S+]1CCN(Cc2ccc(-c3ccc4ncnc(Nc5ccc(OCc6ccccc6)c(Cl)c5)c4c3)o2)CC1, the inhibition was 0.47%.

molecular target: Serine/threonine-protein kinase MRCK beta (Homo sapiens) (UniProt Q9Y5S2); conditions: at 1 µM

Going from CN(C)CCCn1c(-c2nonc2N)nc2cnccc21 to CCn1c(-c2nonc2N)nc2c(C#CC(C)(C)O)nc(OCCNC)cc21, the inhibition falls from 22.6% to 2.36%.

First: CN(c1ccc(NC(=O)Nc2ccc(OC(F)(F)F)cc2)cc1)c1ccnc(Nc2cccc(S(N)(=O)=O)c2)n1
Second: COc1ccc(-c2nn3ncccc3c2-c2ccnc(Nc3cccc(C(F)(F)F)c3)n2)cc1
The inhibition of the first is lower: -2.72% for the first, -0.13% for the second.

Compared with O=C(Nc1ccc(Oc2ccc3[nH]c(NC(=O)c4ccco4)nc3c2)cc1)Nc1cc(C(F)(F)F)ccc1F, COC(=O)Nc1nc2cc(Oc3ccc(NC(=O)Nc4cccc(Br)c4)cc3)ccc2[nH]1 is lower in inhibition: 2.67% for the first, -0.22% for the second.

First: c1ccc(Cc2nc3ccc(Nc4ncnc5ccccc45)cc3[nH]2)cc1
Second: CN(C)c1cc2c(Nc3ccc4c(cnn4Cc4ccccc4)c3)ncnc2cn1
The inhibition of the first is lower: -0.17% for the first, 1.67% for the second.

Compared with C[C@@H](Oc1cc(-n2cnc3ccc(OCC4CCN(C)CC4)cc32)sc1C(N)=O)c1ccccc1C(F)(F)F, C[C@@H](Oc1cc(-n2cnc3ccc(OC[C@@H](O)CO)cc32)sc1C(N)=O)c1ccccc1Cl is higher in inhibition: 0.75% for the first, 3.59% for the second.

First: Nc1nccc(-c2c(-c3ccc(F)cc3)nn3cc(C(F)(F)F)ccc23)n1
Second: FC(F)(F)c1ccc(-c2nn3ncccc3c2-c2ccnc(Nc3ccc4c(c3)OCCO4)n2)cc1
The inhibition of the first is lower: -2.82% for the first, 4.64% for the second.

Going from NC(=O)c1cccc(Nc2nccc(Nc3cccc(F)c3)n2)c1 to Cc1ccc(Nc2ccnc(Nc3cccc(C(N)=O)c3)n2)cc1O, the inhibition falls from 1.43% to -0.07%.

First: Nc1nccc(C#Cc2cncnc2Nc2ccc(OCc3cccc(F)c3)c(Cl)c2)n1
Second: Nc1ccc(C#Cc2cncnc2Nc2ccc(OCc3cccc(F)c3)c(Cl)c2)cc1
The inhibition of the first is higher: 2.38% for the first, 1.18% for the second.

Compared with NC(=O)c1sc(-n2cnc3ccccc32)cc1OCc1ccccc1Br, COc1cc2ncn(-c3cc(OCc4ccccc4S(C)(=O)=O)c(C#N)s3)c2cc1OC is higher in inhibition: 0.28% for the first, 4.7% for the second.

Going from NS(=O)(=O)c1ccc(-c2cc3ccncc3cc2OCc2ccccc2)cc1 to NS(=O)(=O)c1ccc(Nc2cc(-c3cccc(O)c3)n[nH]2)cc1, the inhibition rises from -2.27% to 1.33%.

Going from Cc1cc(-c2ccccn2)cc(C)c1/C=C/c1cncc(-c2nn[nH]n2)c1 to COC(=O)c1cncc(/C=C/c2c(C)cc(O)cc2C)c1, the inhibition rises from 0.41% to 0.48%.

First: Oc1cccc(-c2nc(-c3ccccc3)[nH]c2-c2ccncc2)c1
Second: OCc1ccc(-c2nc(-c3ccccn3)c(-c3ccc4c(c3)OCO4)[nH]2)cc1
The inhibition of the first is lower: 0.92% for the first, 1.33% for the second.

Compared with Cc1ccc(NC(=O)CC2CC2)cc1-c1ccc(C(=O)NCC2CC2)cc1, CS(=O)(=O)Nc1cccc(-c2ccc3c(NC(=O)C4CC4)n[nH]c3c2)c1 is higher in inhibition: 0.45% for the first, 1.32% for the second.

First: Cc1ccc2c(c1)/C(=N/Nc1ccc(S(N)(=O)=O)cc1)C(=O)N2
Second: NS(=O)(=O)c1ccc(NC=C2C(=O)Nc3ccc4ncsc4c32)cc1
The inhibition of the first is lower: 1.36% for the first, 15.4% for the second.

Compared with COc1cc(/C=N/Nc2ncnc3c2cnn3C(C)C)ccc1O, COc1cc2ncnc(Nc3ccc(C)c(O)c3)c2cc1OC is lower in inhibition: 0.35% for the first, 0.25% for the second.

First: COc1cc(Nc2nccc(-c3cnn4ncccc34)n2)cc(OC)c1
Second: CCS(=O)(=O)c1ccc(OC)c(Nc2nccc(N(C)c3ccc4c(C)n[nH]c4c3)n2)c1
The inhibition of the first is higher: 3.3% for the first, 0.83% for the second.

Compound [O-][S+]1CCN(Cc2ccc(-c3ccc4ncnc(Nc5ccc(OCc6ccccc6)c(Cl)c5)c4c3)o2)CC1 has an inhibition of -0.33%.
